MEKK2wt PB1 HTS: raises or lowers MEK5 binding to wildtype human MEKK2 PB1 domain; AID 1531; bead flow cytometry, Alexa488-MEK5 binding to MEKK2 WT; actives lie on both sides; binding response (% of control), % at 10 µM; 290,000 compounds, 1.1% hits; in the data active means binding response below about 67% or above about 130%; inconclusive means no clear call, values can overlap the other calls; inactive means in between
MEKK3 PB1 HTS: raises or lowers MEK5 binding to the human MEKK3 PB1 domain; bead-based flow cytometry, Alexa488-MEK5 binding to MEKK3; actives lie on both sides; 0 = blocked by unlabeled MEK5, 100 = vehicle; binding response (% of control), % at 10 µM; 290,000 compounds, 1.4% hits; AID 1529;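 active means binding response more than 3 SD above or below the average of its plate-row segment, actives on both sides; inconclusive means wells at one plate position flagged as instrument error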;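 further: Alexa488 bead fluorescence after subtracting the streptavidin-only scavenger bead signal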
MEKK2 mut-MEK5: signal of MEK5 binding to mutant human MEKK2 PB1 domain. bead flow cytometry, Alexa488-MEK5 binding to MEKK2 mutant. percent response, % at 10 µM. 290,000 compounds, 0.35% hits. AID 1530; in the data active means percent response above about 24%, passing the limit was not always enough
VLA-4 inh: inhibition in a human VLA-4 binding assay; P13612; VLA-4 expressing cells, ligand binding flow cytometry; AID 2557; inhibition, % (about 7 µM as worked out from the volumes in the protocol); 330,000 compounds, 0.2% hits; in the data active means inhibition above about 50%
MEKK2wt confirm: raises or lowers MEK5 binding to wildtype human MEKK2, retest; binding response (% of control), % at 10 µM; 5,900 compounds, 2.4% hits; bead flow cytometry, Alexa488-MEK5 binding to MEKK2 WT; actives lie on both sides; AID 1892; shares compounds with MEKK3 PB1 HTS; in the data active means binding response below about 16% or above about 210%; inactive means in between
MEKK2mut confirm: signal of MEK5 binding to mutant human MEKK2, retest | shares compounds with MEKK3 PB1 HTS | bead flow cytometry, Alexa488-MEK5 binding to MEKK2 mutant | percent response, % at 10 µM | 5,900 compounds, 2% hits | AID 1893; in the data active means percent response mostly above about 71%, no sharp cut-off; inactive means mostly below about 38%;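 further: higher means compound restores mutant binding toward wildtype level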
MEKK3-MEK5 inh: confirmation of inhibitors of MEK5 binding to human MEKK3. 5,900 compounds, 1.8% hits. bead flow cytometry, Alexa488-MEK5 binding to MEKK3; hits give low values. AID 1894. binding response (% of control), % at 10 µM. shares compounds with MEKK3 PB1 HTS;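 active means binding response below 72% of control, or above a set upper limit, though filed actives all read lower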
A number is an active result; i = inactive; ? = inconclusive; nt = not tested or not shown; [ ] = dose if it differs, or a comment. The list is not random: actives were taken first. Their share in the collection is about 2.2%.

SMILES	MEKK2wt PB1 HTS	MEKK3 PB1 HTS	MEKK2 mut-MEK5	VLA-4 inh	MEKK2wt confirm	MEKK2mut confirm	MEKK3-MEK5 inh
CC(=O)Nc1ccc(/C=C(\C#N)S(=O)(=O)c2ccc(C)cc2)cc1	nt	nt	nt	i	nt	nt	nt
CC(C)(C)NC(=O)COc1ccc(CNCc2cccnc2)cc1	i	56[inhibitor]	i	i	i	i	i
CN1/C(=C\C=Nc2cc(S(=O)(=O)N3CCOCC3)ccc2N2CCOCC2)C(C)(C)c2ccccc21	i	137.0	i	i	i	i	i
Cc1ccc(CCN2C(=O)CCC2(C)C(=O)NC2CCCC2)cc1 (configuration not stated)	i	i	i	i	nt	nt	nt
CCNC(=S)N1CCN(S(=O)(=O)c2cccc(C(F)(F)F)c2)CC1	i	151.0	i	i	i	i	i
Fc1ccc(N2CCN(Cc3nnc(-c4ccccc4)o3)CC2)cc1	i	135	i	i	i	i	i
O=C(NNc1ccc(Cl)cc1)c1sccc1Cl	i	i	i	i	nt	nt	nt
O=C(NCc1nnc2c(C(F)(F)F)cc(Cl)cn12)c1ccco1	i	i	i	i	nt	nt	nt
COc1ccccc1C(=O)Nc1ccc(OCC(=O)N2CCCCC2C)cc1 (configuration not stated)	nt	nt	nt	i	nt	nt	nt
COc1ccc2c(C)cc3nncn3c2c1	i	i	i	i	nt	nt	nt
O=C(CCC1CCCCC1)NCCN1C2=NC[C@H](Cc3ccccc3)N2C[C@H]1Cc1ccc(O)cc1	163	i	i	i	i	89	i
CCCc1cc(C(=O)NNC(=S)Nc2cccc(C)c2)cs1	i	129.0	i	i	i	i	i
CC(C)=CCc1c(O)cc(O)c2c(=O)c3c(CC=C(C)C)c(O)ccc3oc12	137	i	i	i	i	i	i
Cc1ccc(C(C(=O)NC2CCCCC2)N2CCC3(CC2)OCCO3)cc1 (configuration not stated)	i	i	i	i	nt	nt	nt
COc1cc(C(=S)N2CCOCC2)cc(OC)c1OC(=O)c1cccc(C)c1	i	i	25	i	i	i	i
Cc1ccc(-c2csc(NC(=O)C[n+]3cc(-c4ccc(C)cc4)n4c3CCC4)n2)cc1	141	i	i	i	207	i	i
O=C(CSCc1ccc(Cl)c(Cl)c1)Nc1c[nH]c(=O)[nH]c1=O	i	71[inhibitor]	i	i	i	i	i
COC(=O)CCC(=O)OC1(C)C(=O)C=C2C=C(C3CC3)N(CCCCO)C=C2C1=O (configuration not stated)	141.0	i	i	i	i	i	i
CN(C(=O)COC(=O)c1cccc(F)c1)c1ccccc1	i	i	i	i	nt	nt	nt
COc1ccc(-c2nnn(CC(=O)Nc3ccc4c(c3)OCCO4)n2)cc1OC	nt	nt	nt	i	nt	nt	nt
O=C(O)CCNC(=O)/C(=C\C=C\c1ccccc1)NC(=O)c1ccccc1	i	134	i	nt	i	i	i
CC1(C)Cc2c(C#N)c(N)sc(=S)c2CO1	i	i	i	i	nt	nt	nt
O=C(COc1cccc(NC(=O)c2cccs2)c1)c1ccc(F)cc1	i	138	i	i	i	i	i
O=C(NCCCN1CCOCC1)c1ccccc1	i	i	i	i	nt	nt	nt
COc1ccc(C)cc1NC(=O)CCNS(=O)(=O)c1ccc2c(c1)CCC(=O)N2	i	i	i	i	nt	nt	nt
SMILES	MEKK2wt PB1 HTS	MEKK3 PB1 HTS	MEKK2 mut-MEK5	VLA-4 inh	MEKK2wt confirm	MEKK2mut confirm	MEKK3-MEK5 inh
COc1cc2[nH]c(=O)n(CCCCCC(=O)N3CC=C(c4ccccc4)CC3)c(=O)c2cc1OC	i	i	i	i	nt	nt	nt
Cc1ccc(C(=O)N/C(=C\c2ccc(-c3ccccc3[N+](=O)[O-])o2)C(=O)NCCCN(C)C)cc1	i	i	25	i	i	i	i
OCc1ccccc1OCCCN1CCC(Cc2ccccc2)CC1	194	i	24	i	i	i	i
Cc1ccc(-c2noc(CCC(=O)NC3CCN(Cc4ccccc4)CC3)n2)cc1	i	i	i	nt	nt	nt	nt
O=C(COC(=O)c1ccccn1)NC(=O)c1ccccc1	nt	nt	nt	i	nt	nt	nt
O=C(NCc1ccco1)/C(=C/C=C/c1ccccc1)NC(=O)c1ccco1	i	i	i	i	nt	nt	nt
NC(=O)C1CCN(c2ncc(C(F)(F)F)cc2Cl)CC1	i	130	i	i	i	i	i
CC(C)CNC(=O)c1cc([N+](=O)[O-])ccc1N1CCOCC1	i	i	i	i	nt	nt	nt
O=C1CCCN1CCCNC(=S)Nc1ccc(Br)cc1Cl	i	i	i	i	nt	nt	nt
CCCCCCNC(=O)N[C@@H](C(=O)NCCC[C@H]1CN2C(=NC[C@@H]2Cc2ccccc2)N1CCc1cccc(OC)c1)C(C)C	201.0	i	46.0	i	i	i	i
CCc1ccc(N2CC(C)Cn3c2nc2c3c(=O)[nH]c(=O)n2C)cc1 (configuration not stated)	i	i	i	i	nt	nt	nt
COc1cc(/C=N/NC(=O)c2ccc(Cl)cc2)ccc1OCC(=O)N1CC(C)OC(C)C1 (configuration not stated)	i	52[inhibitor]	i	i	i	i	i
Cc1cc(NC(=O)CN2C(=O)NC3(CCCCC3)C2=O)no1	i	135	i	i	i	i	i
Cc1nn(CCC(N)=S)c2nc(-c3cccs3)cc(C(F)(F)F)c12	i	151	i	i	i	i	i
Cc1cc(C)c2c(n1)sc1c(O)cc(=O)[nH]c12	i	122	i	i	i	i	i
CCOc1ccc(S(=O)(=O)NC(C)C(=O)NCc2cccnc2)cc1 (configuration not stated)	i	i	i	i	nt	nt	nt
COc1ccc(CCNC(=O)NCCc2c[nH]c3ccccc23)cc1OC	i	i	i	i	nt	nt	nt
O=C(CN1CCN(S(=O)(=O)c2ccc(Br)cc2)CC1)N/N=C/c1ccco1	i	162	i	i	i	i	i
O=[N+]([O-])c1cccc(/C=C/c2ccncc2)c1	i	i	i	i	nt	nt	nt
CCN1C/C(=C/c2ccc(N3CCOCC3)cc2)C(=O)/C(=C/c2ccc(N3CCOCC3)cc2)C1	26.0[inhibitor]	i	i	i	i	i	i
COc1cc(SC)ccc1C(=O)N1CCCCCC1	i	125	i	i	i	i	i
O=C(COC(=O)c1c[nH]c2ccccc12)Nc1ccc([N+](=O)[O-])cc1	nt	nt	nt	i	nt	nt	nt
O=C(O)C1Sc2[nH]c(=O)sc2C2c3ccc(O)cc3OC(=O)C12 (configuration not stated)	i	i	i	i	nt	nt	nt
NCCNC(=O)c1c(NC(=O)c2ccccc2)sc2c1CCCC2	149	i	30	i	i	i	i
COc1ccc(C[C@H]2CN3C(=NC[C@@H]3C)N2CCNC(=O)CCC2CCCCC2)cc1	i	i	i	i	nt	nt	nt
Cc1ccc(-c2c[n+](CC(=O)N3c4ccccc4Sc4ccccc43)c3n2CCC3)cc1	152	i	i	i	i	i	i

Screens deposited in PubChem by NMMLSC.
